Assay outcomes from PubChem BioAssay.
Sampled rows, rich in hits. Any-hit rate of the full collection: about 5.4%.
Mdm2 MdmX PPI – inhibitors of human Mdm2-MdmX association, primary screen, cell-based, luminescence, split luciferase, SaOS-2, uHTS; Protein Mdm4 (Homo sapiens) + E3 ubiquitin-protein ligase Mdm2 (Homo sapiens), …; SaOS-2 split-luciferase Mdm2/MdmX complementation; inhibition, % at 8 µM; actives 3% (n = 330,000); AID 485346, 2010;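 active = inhibition of at least 50% at 8 µM in the primary screen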
Target sequence (O15151 whole entry, looked up): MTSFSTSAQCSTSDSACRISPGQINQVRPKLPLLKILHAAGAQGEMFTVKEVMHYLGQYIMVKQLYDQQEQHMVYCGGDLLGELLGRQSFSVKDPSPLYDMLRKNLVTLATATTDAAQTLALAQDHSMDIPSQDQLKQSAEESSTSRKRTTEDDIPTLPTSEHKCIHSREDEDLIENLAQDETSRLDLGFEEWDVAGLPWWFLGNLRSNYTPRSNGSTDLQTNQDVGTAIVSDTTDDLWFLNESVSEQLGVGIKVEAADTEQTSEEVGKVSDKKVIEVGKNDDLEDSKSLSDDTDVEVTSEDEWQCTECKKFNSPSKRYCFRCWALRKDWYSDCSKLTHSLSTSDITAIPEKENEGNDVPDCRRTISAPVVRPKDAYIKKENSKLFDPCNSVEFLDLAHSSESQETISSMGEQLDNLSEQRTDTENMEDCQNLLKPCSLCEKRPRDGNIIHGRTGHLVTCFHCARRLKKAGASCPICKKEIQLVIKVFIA
Target sequence (Q00987 whole entry, looked up): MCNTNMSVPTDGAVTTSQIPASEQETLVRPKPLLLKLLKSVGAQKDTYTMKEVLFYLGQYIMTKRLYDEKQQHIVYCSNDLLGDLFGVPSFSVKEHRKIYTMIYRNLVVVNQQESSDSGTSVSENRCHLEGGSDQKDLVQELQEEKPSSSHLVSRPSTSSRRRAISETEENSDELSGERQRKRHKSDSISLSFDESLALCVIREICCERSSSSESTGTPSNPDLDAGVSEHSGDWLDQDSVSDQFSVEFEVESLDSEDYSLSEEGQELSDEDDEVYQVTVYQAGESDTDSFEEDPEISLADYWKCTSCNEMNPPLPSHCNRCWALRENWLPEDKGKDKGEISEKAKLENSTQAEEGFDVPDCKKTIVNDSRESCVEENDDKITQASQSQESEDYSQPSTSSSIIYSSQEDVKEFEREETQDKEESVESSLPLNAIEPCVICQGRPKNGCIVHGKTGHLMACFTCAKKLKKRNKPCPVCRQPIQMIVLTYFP
CSC inhib – cancer stem cell viability inhibitors, primary screen, luminescence | actives 1.1% (n = 300,000) | cancer stem cell-like cells viability | inhibition, % at 7.5 µM; in the data active = inhibition above about 75%; inconclusive = no clear call, values can overlap the other calls; tested in HMLE shEcad cells
Calb FLC – C. albicans growth inhibition with fluconazole, primary screen, CaCi-2 strain, Alamar Blue fluorescence; C. albicans CaCi-2 (fluconazole-resistant clinical isolate) + fluconazole, 48 h; growth inhibition, % (concentration not given with the values); actives 0.57% (n = 300,000); AID 1979, 2009;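 active = growth inhibition above about 58% in most replicates, limit read from the data, passing the limit was not always enough; inconclusive = exactly half the replicates above a set limit; inactive = most replicates below a set limit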;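 note: all wells also contain fluconazole at 8 µg/ml as a sub-toxic cotreatment; 0% = median of DMSO wells and 100% = median of geldanamycin control wells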
SKKanGAS inh – S. pyogenes SKKanGAS growth inhibitors in kanamycin, primary screen, streptokinase expression inhibitor project, SKKanGAS strain, BacTiter-Glo luminescence; 6 h; inhibition, % at 7.5 µM; actives 1.3% (n = 300,000); AID 1662, 2009;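 active = mean replicate score, as percent of positive control median, at least 50; inconclusive = mean below 50 but one replicate at or above 50; inactive = mean and every replicate below 50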;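 note: strain carries kanamycin resistance gene driven by streptokinase promoter and grows in 40 µg/ml kanamycin; loss of luminescence reflects streptokinase promoter inhibition or plain growth inhibition; 0% = median of DMSO wells and 100% = positive control at its reference dose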
MPTP inh – mitochondrial permeability transition pore inhibitors, primary screen, biochemical, isolated mouse mitochondria, absorbance; inhibition, % at 10 µM; Ca2+ swelling absorbance, 30 min; actives 1.4% (n = 360,000); AID 602449, 2012;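 active = inhibition of 50% or more, scaled per plate between neutral and stimulator controls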;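 note: 0% = DMSO wells given calcium and 100% = 1 mM EGTA wells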
Beta cell apopt – inhibitors of cytokine-induced beta cell apoptosis, primary screen, luminescence | INS-1E cytokine-induced death, ATP luminescence, 48 h; percent of positive-control rescue, neutral wells zero | protection from apoptosis, % (test concentration not listed) | actives 0.8% (n = 300,000) | AID 435005, 2010;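 active = Every replicate reaches about 75%, or at least half do and their mean reaches it too, limit read from the data; inconclusive = At least half of replicates reach the limit but their mean does not; inactive = Under half of replicates reach the limit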;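 note: 0% = cytokine-treated negative control wells and 100% = positive control rescue; higher means more ATP so stronger rescue from cytokine killing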
MPTP counter – fluorescence retest of MPTP screen hits in isolated mitochondria, single concentration; shares compounds with MPTP inh; membrane potential, Rhodamine 123 fluorescence; inhibition, % at 10 µM; actives 78% (n = 5,000); AID 624504, 2012; in the data active = inhibition above about 22%;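 note: 0% = DMSO vehicle and 100% = positive control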
MPTP swell DR – mitochondrial permeability transition pore inhibitors, dose response, biochemical, absorbance, uHTS hits. shares compounds with MPTP inh. isolated mitochondria swelling. IC50, µM. actives 58% (n = 780). AID 651561, 2012; in the data active = IC50 below about 20 µM
MPTP counter DR – fluorescent counter-screen in isolated mitochondria, dose response, counter-screen for MPTP inhibitor project, biochemical, fluorescence, uHTS hits. shares compounds with MPTP inh. isolated mitochondria counterscreen, fluorescence read-out. IC50, µM. actives 49% (n = 780); in the data active = IC50 below about 80 µM
Active calls of the source: *; i = inactive; ? = inconclusive; nt = no result shown; + = active, no number.

SMILES	Mdm2 MdmX PPI	CSC inhib	Calb FLC	SKKanGAS inh	MPTP inh	Beta cell apopt	MPTP counter	others
COc1ccccc1CNc1nc(NC(C)C)nc2cc(-c3ccccc3)sc12	nt	nt	nt	nt	75.0*	nt	100.9*
O=C(NCCc1ccccc1)Nc1cccc(Cl)c1	-14.2	-4.9	-0.7	0.7	97.2*	2.4	87.9*
Cc1[nH]c2ccccc2c1/C=C(\C#N)S(=O)(=O)c1ccccc1	-7.2	3.8	19.3	5.1	72.1*	-11.1	60.8*
CCC(NC(=O)COC(=O)C1CC2CCCC(C1)C2=O)c1ccc(Br)cc1 (configuration not stated)	13.7	-14.6	-11.4	-3.9	-1.4	-1.8	nt
c1ccc(CNc2nc(-c3ccccc3)nc3ccccc23)cc1	23.8	38.0	1.8	-1.4	2.6	nt	nt
COc1cccc(C(=O)NCC2CCCN2S(=O)(=O)c2cccs2)c1 (configuration not stated)	17.2	-11.3	4.8	-2.1	-1.3	-1.6	nt
CCN(CC)C(=O)c1oc2ccc(S(=O)(=O)N3CC(C)CC(C)C3)cc2c1C (configuration not stated)	34.9	-4.9	-2.1	-1.7	51.1*	63.1	75.4*
Cc1cccc(NC(=O)NC(C)CCc2ccccc2)c1 (configuration not stated)	-16.6	-8.8	-13.3	-0.1	63.6*	-5.6	73.2*
Cc1ccc(Cn2c(N)nc3ccccc32)cc1	13.8	-12.3	-2.7	-2.2	55.2*	8.8	21.2*
CCc1cc2c(NCc3ccccc3)nc(C)nc2s1	30.7	11.6	20.3	10.4	91.2*	12.2	64.6*
Cc1ccccc1NC(=O)NCc1ccc2c(c1)OCO2	2.4	-15.4	-26.8	4.0	3.2	-9.1	nt
CCC1Nc2ncnc(N3CCN(c4ccccc4)CC3)c2N(Cc2ccc(OC)cc2)C1=O (configuration not stated)	-15.7	-18.0	12.4	3.4	0.8	5.0	nt
O=C(COc1ccccc1C(=O)O)Nc1nc2ccc([N+](=O)[O-])cc2s1	20.0	22.4	-0.3	23.8	94.3*	-3.7	83.5*
Cc1nc2ccccc2n1Cc1ccc(Cl)cc1	18.6	-14.7	nt	-0.3	93.5*	71.0	95.5*
CCN(C(=O)COC(=O)c1n[nH]c2ccccc12)C1CCS(=O)(=O)C1 (configuration not stated)	12.4	-13.1	-14.3	-2.2	-0.5	-7.9	nt
CC(C)(C)c1ccc(OCCCn2ccnc2)cc1	8.5	26.4	-1.2	-1.1	+	15.0	10.5	MPTP swell DR=13.3*;MPTP counter DR=27.2*
CCOc1ccc(/C=N/N(C)c2ccccc2)cc1OC	-132.4	nt	1.7	-5.8	-0.6	1.2	nt
CC1CC(N(C(=O)c2ccco2)c2ccccc2)c2ccccc2N1C(=O)c1ccco1 (configuration not stated)	4.0	-5.9	-9.9	-1.1	2.7	-0.2	nt
OC(c1cc(-c2cccc(Cl)c2)nc2ccccc12)C1CCCCN1 (configuration not stated)	nt	nt	nt	nt	81.6*	nt	-19.3	MPTP swell DR=3.56*;MPTP counter DR=29*
CCN1CCN(C(=O)/C=C/c2ccc(F)cc2)CC1	10.9	-3.6	-8.6	-6.6	1.3	nt	nt
O=C(CSc1ccc2ccccc2c1)NCCc1ccc(O)c(O)c1	8.6	63.0	4.1	1.7	3.9	-37.3	nt
Cc1sc2ncnc(NC3CCN(Cc4ccccc4)CC3)c2c1C	17.7	21.6	33.9	-1.3	90.8*	77.1*	71.4*
CCOc1ccccc1NC(=O)Nc1ccc(Cl)cc1	-2.7	7.0	5.5	-5.7	90.2*	-0.8	89.6*
C=CCSc1nc2ccccc2n1C(=O)/C=C/c1ccc(OC)c(OC)c1	nt	4.9	3.3	-3.4	0.1	68.3	nt
Cc1ccc(C[n+]2cc(-c3ccc(Cl)cc3)n3c2CCC3)cc1	37.3	19.2	-27.7	2.4	5.1	34.7	nt
SMILES	Mdm2 MdmX PPI	CSC inhib	Calb FLC	SKKanGAS inh	MPTP inh	Beta cell apopt	MPTP counter	others
COc1cccc(/C=C/C(=O)c2ccc(NC3=NCCCS3)cc2)c1	24.9	-2.3	-5.6	9.0	-0.2	9.8	nt
Cc1cccc(Oc2cnn(C(C)(C)C)c(=O)c2Cl)c1	22.9	5.0	-9.1	4.5	61.5*	2.4	44.9*
O=C(CN1C(=O)NC(Cc2ccccc2)C1=O)Nc1ccc(F)c(F)c1F (configuration not stated)	-20.6	-4.1	nt	nt	0.0	-1.0	nt
CC(=O)c1c(C)[nH]c(C(=O)OCc2ccc(F)cc2Cl)c1C	21.1	-1.7	6.3	17.9	78.1*	37.1	68.6*
O=C(CSc1nc2ccc(Cl)cc2[nH]1)NC1CCCc2ccccc21 (configuration not stated)	15.4	-23.6	-8.8	-0.8	62.6*	-0.5	62.1*
COc1ccc(N/C(N)=N/c2nc(C)cc(C)n2)cc1	nt	nt	nt	nt	-0.6	nt	nt
N#C/C(=C(/O)COc1ccccc1)c1nc2ccccc2s1	6.6	11.9	7.2	?	84.2*	15.7	81.3*
CC(Cc1cccs1)NC(=O)Nc1cccc(Cl)c1 (configuration not stated)	-10.1	9.2	-58.7	-6.7	87.3*	2.5	86.2*
c1ccc(NC2=NCCN2CCCC2CCCC2)cc1	9.3	2.9	nt	nt	3.6	0.1	nt
Brc1ccc(CNc2ccc3ncccc3c2)cc1	-60.3	-3.1	55.2	2.4	91.8*	29.7	86.4*
O=C(Nc1ccc(Cl)cc1)C1CCC(=O)N1Cc1ccccc1Cl (configuration not stated)	27.6	6.2	-5.7	-4.7	-1.3	nt	nt
CC1(C)CC(=Cc2cc(O)ccc2[N+](=O)[O-])C(=O)c2ccccc21	nt	nt	nt	nt	91.1*	nt	93.7*
COc1ccc(-n2c(Cn3c(=O)sc4ccccc43)nnc2SCC(=O)N2CCCCC2)cc1	-14.5	-9.6	nt	nt	-1.2	-0.4	nt
C=CCN1C(=O)c2ccc(C(=O)N(C)CC(=O)Nc3ccccc3C(F)(F)F)cc2C1=O	24.6	nt	-11.7	-2.6	-0.8	0.6	nt
COC(=O)c1cccc(NS(=O)(=O)c2ccc(OC)c(OC)c2)c1C	19.5	3.9	-4.9	-3.7	55.5*	13.1	20.7*
